Source: PubChem BioAssay AID1159580 (chemical genetic matrix, 2015)
Values joined by “and” are separate entries in the source; they are usually repeats but may differ in a detail not shown here. Identical values can stand only once. Screen size: about 5,500 compounds; about 2,000 (36%) were called active. Inconclusive results (about 18%) are left out. No stated cut-off is given here; in the data, active means normalized growth mostly below about 0.91 (no sharp cut-off); inconclusive means no clear call, values can overlap the other calls; inactive means mostly above about 0.92. The list shows a part of the results.

Test: chemical genetic growth profiling, strain panel (AID 1159580);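 further: tested at 20 µM; growth read once vehicle control cultures reached saturation at 30 °C; 1 = growth at the plate median or of vehicle wells; lower values mean less growth of the strain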
Conditions: growth OD

Measured: normalized growth

CCCCC1C(=O)N(c2ccccc2)N(c2ccccc2)C1=O
inactive: S. cerevisiae deletion strains, locus YJR075W, strain HOC1, hits give low values 1 | S. cerevisiae deletion strains, locus YKL009W, strain mrt4, hits give low values 0.98 | S. cerevisiae deletion strains, locus YKL068W, hits give low values 0.963 | S. cerevisiae deletion strains, locus YKL085W, strain MDH1 (second series), hits give low values 0.959 | S. cerevisiae deletion strains, locus YKL085W, strain MDH1, hits give low values 0.959 | S. cerevisiae deletion strains, locus YKL160W, strain elf1, hits give low values 1.01 | S. cerevisiae deletion strains, locus YKL190W, strain CNB1, hits give low values 0.972 | S. cerevisiae deletion strains, locus YKR001C, strain vps1, hits give low values 0.994 | S. cerevisiae deletion strains, locus YKR026C, strain gcn3, hits give low values 0.988 | S. cerevisiae deletion strains, locus YKR091W, strain srl3, hits give low values 0.986 | S. cerevisiae deletion strains, locus YLL001W, strain dnm1, hits give low values 0.992 | S. cerevisiae deletion strains, locus YLL026W, hits give low values 0.99 | S. cerevisiae deletion strains, locus YLL041C, strain sdh2, hits give low values 0.985 | S. cerevisiae deletion strains, locus YLR027C, strain aat2, hits give low values 0.987 | S. cerevisiae deletion strains, locus YLR039C, strain RIC1, hits give low values 0.895 | S. cerevisiae deletion strains, locus YLR058C, strain SHM2, hits give low values 0.987 | S. cerevisiae deletion strains, locus YLR102C, strain apc9, hits give low values 0.983 | S. cerevisiae deletion strains, locus YLR113W, strain HOG1, hits give low values 0.899 | S. cerevisiae deletion strains, locus YLR221C, strain rsa3, hits give low values 1.02 | S. cerevisiae deletion strains, locus YLR258W, strain gsy2, hits give low values 0.993 | S. cerevisiae deletion strains, locus YLR262C, strain YPT6 (second series), hits give low values 0.93 | S. cerevisiae deletion strains, locus YLR262C, strain YPT6, hits give low values 0.893 | S. cerevisiae deletion strains, locus YLR268W, strain sec22, hits give low values 1.06 | S. cerevisiae deletion strains, locus YLR320W, strain mms22, hits give low values 1.02 | S. cerevisiae deletion strains, locus YLR330W, strain CHS5, hits give low values 0.984 | S. cerevisiae deletion strains, locus YLR342W, strain FKS1 (second series), hits give low values 0.994 | S. cerevisiae deletion strains, locus YLR342W, strain FKS1, hits give low values 0.978 | S. cerevisiae deletion strains, locus YLR357W, strain rsc2, hits give low values 1.04 | S. cerevisiae deletion strains, locus YLR370C, strain arc18, hits give low values 0.973 | S. cerevisiae deletion strains, locus YLR371W, strain rom2, hits give low values 1 | S. cerevisiae deletion strains, locus YLR384C, strain iki3, hits give low values 0.996 | S. cerevisiae deletion strains, locus YLR418C, strain cdc73, hits give low values 0.995 | S. cerevisiae deletion strains, locus YML016C, strain PPZ1, hits give low values 0.98 | S. cerevisiae deletion strains, locus YML032C, strain rad52, hits give low values 1.02 | S. cerevisiae deletion strains, locus YML120C, strain ndi1, hits give low values 0.999 | S. cerevisiae deletion strains, locus YML124C, strain tub3, hits give low values 0.982 | S. cerevisiae deletion strains, locus YMR058W, strain fet3, hits give low values 0.993 | S. cerevisiae deletion strains, locus YMR078C, strain ctf18, hits give low values 0.988 | S. cerevisiae deletion strains, locus YMR125W, strain sto1, hits give low values 0.989 | S. cerevisiae deletion strains, locus YMR129W, hits give low values 0.986 | S. cerevisiae deletion strains, locus YMR205C, strain PFK2, hits give low values 0.989 | S. cerevisiae deletion strains, locus YMR223W, strain ubp8, hits give low values 0.967 | S. cerevisiae deletion strains, locus YMR231W, strain pep5, hits give low values 0.996 | S. cerevisiae deletion strains, locus YMR263W, strain SAP30, hits give low values 0.997 | S. cerevisiae deletion strains, locus YMR307W, strain GAS1, hits give low values 0.971 | S. cerevisiae deletion strains, locus YNL067W, strain RPL9B, hits give low values 1.02 | S. cerevisiae deletion strains, locus YNL071W, strain lat1, hits give low values 0.994 | S. cerevisiae deletion strains, locus YNL128W, strain TEP1, hits give low values 0.99 | S. cerevisiae deletion strains, locus YNL153C, strain GIM3, hits give low values 1.04 and 1 | S. cerevisiae deletion strains, locus YNL175C, strain NOP13, hits give low values 0.971 | S. cerevisiae deletion strains, locus YNL183C, strain NPR1, hits give low values 0.946 | S. cerevisiae deletion strains, locus YNL197C, strain WHI3, hits give low values 0.976 | S. cerevisiae deletion strains, locus YNL209W, strain ssb2, hits give low values 1 | S. cerevisiae deletion strains, locus YNL224C, strain SQS1, hits give low values 0.972 | S. cerevisiae deletion strains, locus YNL233W, strain BNI4, hits give low values 1.04 | S. cerevisiae deletion strains, locus YNL248C, strain rpa49, hits give low values 1.03 | S. cerevisiae deletion strains, locus YNL250W, strain rad50, hits give low values 0.972 | S. cerevisiae deletion strains, locus YNL271C, strain bni1, hits give low values 0.979 | S. cerevisiae deletion strains, locus YNL298W, strain CLA4, hits give low values 0.998 | S. cerevisiae deletion strains, locus YNL307C, strain MCK1, hits give low values 1.01 | S. cerevisiae deletion strains, locus YNL322C, strain KRE1 (second series), hits give low values 0.982 | S. cerevisiae deletion strains, locus YNL322C, strain KRE1, hits give low values 0.973 | S. cerevisiae deletion strains, locus YNR049C, strain mso1, hits give low values 0.985 | S. cerevisiae deletion strains, locus YNR052C, strain pop2, hits give low values 0.999 | S. cerevisiae deletion strains, locus YOL006C, strain TOP1, hits give low values 1.05 | S. cerevisiae deletion strains, locus YOL012C, strain htz1 0.887 | S. cerevisiae deletion strains, locus YOL147C, strain pex11, hits give low values 0.993 | S. cerevisiae deletion strains, locus YOR001W, strain rrp6, hits give low values 0.99 | S. cerevisiae deletion strains, locus YOR061W, strain CKA2, hits give low values 0.977 | S. cerevisiae deletion strains, locus YOR069W, strain VPS5, hits give low values 0.984 | S. cerevisiae deletion strains, locus YOR070C, strain gyp1, hits give low values 0.999 | S. cerevisiae deletion strains, locus YOR080W, strain dia2, hits give low values 0.987 | S. cerevisiae deletion strains, locus YOR083W, strain WHI5 (second series), hits give low values 0.994 | S. cerevisiae deletion strains, locus YOR083W, strain WHI5, hits give low values 1.02 | S. cerevisiae deletion strains, locus YOR106W, strain vam3, hits give low values 1.03 | S. cerevisiae deletion strains, locus YOR136W, strain idh2, hits give low values 0.982 | S. cerevisiae deletion strains, locus YOR144C, strain elg1, hits give low values 0.985 | S. cerevisiae deletion strains, locus YOR184W, strain ser1, hits give low values 1 | S. cerevisiae deletion strains, locus YOR231W, strain MKK1, hits give low values 0.933 | S. cerevisiae deletion strains, locus YOR265W, strain rbl2, hits give low values 0.988 | S. cerevisiae deletion strains, locus YOR270C, strain vph1, hits give low values 1.02 | S. cerevisiae deletion strains, locus YOR290C, strain snf2, hits give low values 1.02 | S. cerevisiae deletion strains, locus YOR316C, strain cot1, hits give low values 0.986 | S. cerevisiae deletion strains, locus YPL051W, strain arl3, hits give low values 0.992 | S. cerevisiae deletion strains, locus YPL055C, strain LGE1, hits give low values 1 and 0.997 | S. cerevisiae deletion strains, locus YPL078C, strain atp4, hits give low values 1.02 | S. cerevisiae deletion strains, locus YPL106C, strain sse1, hits give low values 1.01 | S. cerevisiae deletion strains, locus YPL240C, strain hsp82, hits give low values 0.994 | S. cerevisiae deletion strains, locus YPL241C, strain CIN2, hits give low values 0.981 and 1 | S. cerevisiae deletion strains, locus YPL256C, strain CLN2, hits give low values 0.914 | S. cerevisiae deletion strains, locus YPR119W, strain clb2, hits give low values 0.977 | S. cerevisiae deletion strains, locus YPR141C, strain kar3, hits give low values 0.961 | S. cerevisiae deletion strains, locus YPR163C, strain tif3, hits give low values 1 | S. cerevisiae deletion strains, locus YPR167C, strain met16, hits give low values 0.993 | S. cerevisiae deletion strains, strain wtn01, hits give low values 1.02 | S. cerevisiae strains, strain wild type, hits give low values 0.984
